Screens deposited in PubChem BioAssay by National Center for Advancing Translational Sciences (NCATS).
Hits are enriched below; roughly 7.8% of the tested compounds scored in any of these assays.
LASV entry inh: blocks Lassa virus binding to or entry into cells. Lassa virus pseudotype entry inhibition, cell reporter. Potency, µM (top dose mostly 37.9 µM), for the others: at the top dose activity change, negative = inhibition, actives largely listed as inhibitors. 300,000 tested, 1.2% active; calls by dose curve; tested in HEK293 cells; note: potency is the fitted concentration of half-maximal effect; nearly all actives have a fitted effect of over 50% in size
Vaccinia Venus: vaccinia inhibition (Venus reporter); Vaccinia virus Venus reporter expression, fluorescence; Potency, µM (titrated, usually from 36.5 µM), without a hit: at the top dose activity change, negative = inhibition, usual class: inhibitors; 330,000 tested, 0.46% active; AID 720580; calls by dose curve; tested in A549 cells; note: potency is the fitted concentration of half-maximal effect; nearly all actives have a fitted effect of over 30% in size
Vaccinia mCherry: vaccinia inhibition (mCherry reporter); Vaccinia virus mCherry reporter infection, fluorescence; Potency, µM (doses to about 36.5 µM), without a hit: top-dose activity change, negative = inhibition, actives largely listed as inhibitors; 310,000 tested, 0.63% active; calls by dose curve; tested in A549 cells; note: potency is the fitted concentration of half-maximal effect; nearly all actives have a fitted effect of over 35% in size
HCMV inh: inhibitors of human cytomegalovirus; HFF cells, HCMV-luciferase reporter, 72 h; hits give low values; activity change, negative = inhibition, % at 57.5 µM; 410,000 tested, 4.5% active; in the data active = activity change below about -60%; inconclusive = no clear call, values can overlap the other calls; inactive = above about -39%
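Human foreskin fibroblasts infected with luciferase-reporter HCMV at MOI 1 PFU/cell, compounds at two doses. Luciferase measured 72 h post infection; normalized to buffer-only basal and Salinomycin (10uM) controls.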
MARV entry inh: Marburg virus entry inhibition; Marburg virus pseudotyped entry inhibition, cell reporter; AID 540276; 300,000 tested, 1.8% active; Potency, µM (doses to about 37.8 µM), for the others: at the highest dose activity change, negative = inhibition, actives largely listed as inhibitors; calls by dose curve; tested in HEK293 cells; note: potency is the fitted concentration of half-maximal effect
HCV inh: inhibitors of hepatitis C virus infection | Huh7.5.1 HCVcc-Cre infection, luciferase reporter, 44 h | Potency, µM (titrated, usually from 41.8 µM), for inactives: at the top dose activity change, negative = inhibition, hits mostly inhibitors | 340,000 tested, 3.4% active | AID 651820; active = well fitted inhibition curve with a large enough effect; inconclusive = small, poorly fitted or top-dose-only effect, or another doubt; inactive = no such curve, though single readings can be large or run the other way; note: potency is the fitted concentration of half-maximal effect
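Reporter virus HCVcc-Cre (~0.5 moi) infects cells exposed to compound; seeding density 1,000 cells/well with 4 h settling beforehand. Luminescence, 15 sec read, taken 44 h post-infection following a 15 min RT substrate incubation.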
* marks the source's active call; other numbers are inactive results; i = inactive; ? = inconclusive; . = no result given; ! = a repeat was not active; [ ] = another dose, or the depositor's remark. % is set by controls: 0 for no effect and ±100 for the full control effect.

SMILES | LASV entry inh | Vaccinia Venus | Vaccinia mCherry | HCMV inh | MARV entry inh | HCV inh
NC(=O)c1ccccc1OCc1cccc2ccccc12 | 1%[46.1 µM] | -13% | -15% | -17 | -25%[46.1 µM] | ?
O=C(N[C@H]1C/C=C\C[C@@H](CC(=O)N(CCO)Cc2ccccc2)C(=O)NC[C@H](c2ccccc2)OC1=O)OCC1c2ccccc2-c2ccccc21 | . | ? | 10µM* | ? | . | ?
CC(=O)Nc1ccc(S(=O)(=O)N2CCN(S(=O)(=O)c3ccc(NC(C)=O)cc3)CC2)cc1 | 1%[46.1 µM] | -2% | i | . | 10%[46.1 µM] | -3%
O=c1cc(Cl)c(-c2ccccc2)nn1Cc1ccc(Cl)cc1 | -24% | -19% | ? | -64* | -1% | 3%
O=C(CCSCc1cnn(-c2ccccc2)c1-n1cccc1)NCc1ccc(Cl)cc1 | 18%[46.1 µM] | 3% | 16% | -18 | -8%[46.1 µM] | .
O=C(CSc1nc(-c2ccco2)cc(C(F)(F)F)n1)Nc1ccc2c(c1)OCO2 | -9% | ? | ? | ? | -11% | 3.5µM*
CCOC(=O)C1(CCOc2ccccc2)CCN(Cc2cccn2-c2cccnc2)CC1 | ? | -20% | -1% | -72* | ? | ?
Cc1ccc(Oc2cccc3c2S(=O)(=O)N([C@H](C)c2ccccc2)C[C@@H](COCc2ccccc2)O3)cc1 | . | . | . | -78* | . | .
CC(C)Oc1ccc(CNC(=O)c2ccc3c(c2)nc2n3CCOC2)cc1 | -2%[46.1 µM] | -7%[7.34 µM] | -9%[7.34 µM] | 16 | . | .
O=C(Nc1cccn2ncnc12)C(F)(F)F | -1% | 1% | i | -15 | ? | 8%
O=C1CN(C(=O)CSc2nc3ccccc3c(=O)n2Cc2ccc(F)cc2)c2ccccc2N1 | ? | -26% | -7% | -64* | ? | ?
O=S(Cc1ccccc1)c1ccccc1 (centres undefined) | 5%[46.1 µM] | -7% | i | -20 | 25% | 34%
O=C(c1ccncc1)N1N=C2CCCCCC2C1(O)C(F)(F)F (centres undefined) | 12% | . | . | ? | 6% | 18%
COc1ccc(S(=O)(=O)/N=C2/C=CC(=O)C(C)=C2C)cc1 | -9% | . | . | . | ? | 13µM*
CCCN1Cc2cccc(C(=O)Nc3ccccc3F)c2C1=O | ? | 1% | -7% | -13 | 0%[46.1 µM] | .
Cc1c2c(cc3c1[nH]c1ccccc13)C=NCC2 | 8%[46.1 µM] | -28% | ? | 3 | ? | 10µM*
CC12CC(c3ccccc3O1)N(C(=O)c1ccco1)C(=S)N2c1ccccc1 (centres undefined) | ? | . | . | 12 | 16µM* | -10%
Cc1nc(-c2cccc(S(=O)(=O)N3CCC(C(=O)NCc4ccccc4Cl)CC3)c2)no1 | 6%[46.1 µM] | 0% | 7% | -9 | . | .
CCC(=O)Oc1ccc(C(=O)Nc2ccc3c(c2)OCO3)cc1 | ? | 4% | -3% | -103* | ? | 14%
CCn1c(-c2cccnc2)nc2cc(NC(=O)COC)cc(C(=O)N3CC[C@@H]4CCCC[C@H]4C3)c21 | . | -6% | -15% | . | . | .
Cc1nn(-c2nccs2)c2c1C(=O)CC(C)(C)C2Br (centres undefined) | . | ? | -29% | -70* | . | -1%
CCC[C@H]1[C@@H](NC(=O)Nc2ccc(C)cc2)CC[C@@]23CCCN2C(=O)CCC[C@@H]13 | . | . | . | 40 | . | .
C=C1SC(Nc2c(C)cc(C)cc2C)=NC12CCCCC2 | ? | -24% | -18% | -89* | 3.5µM* | -65%
CCC[C@@H]1Cc2c(sc3ncnc(N)c23)CO1 | . | . | . | . | 18% | .
CC(=O)N1c2ccc(S(=O)(=O)N3CCC(C(=O)N4CCN(c5cccc(C(F)(F)F)c5)CC4)CC3)cc2CC1C (centres undefined) | . | . | . | -66* | . | -6%
SMILES | LASV entry inh | Vaccinia Venus | Vaccinia mCherry | HCMV inh | MARV entry inh | HCV inh
CCC1CCc2c(sc(NC(=O)c3ccco3)c2C(N)=O)C1 (centres undefined) | ? | . | . | 80 | -2% | 4µM*
CCc1nnc(NC(=O)c2ccc(S(=O)(=O)N3CCCCC3)cc2)s1 | 0% | -10% | -2% | -66* | 18%[46.1 µM] | 1%
Cn1ncc2c(Nc3ccc(-c4ccccc4)cc3)ncnc21 | 3.7µM* | -10% | ? | ? | 2.9µM* | ?
CCCCN(CC)Cc1ccc(CNC(=O)Nc2ccc(Cl)cc2)o1 | ? | -10% | i | -17 | ? | ?
Cc1ccc2oc(C(Cl)(Cl)Cl)cc(=O)c2c1 | -27% | ? | 11µM* | -89* | 12µM* | ?
COC(=O)c1cc2c(ccn2-c2ccc(F)cc2)n1Cc1cccc(OC)c1 | -28% | -8% | i | 1 | 13% | ?
CCc1nn(CCCC(=O)NCc2ccc(OC(C)C)cc2)c(=O)c2cc3occc3n12 | 18%[46.1 µM] | ? | -13% | ? | ? | 8.9µM*
O=C(O)c1cccc(S(=O)(=O)Nc2ccc(S(=O)(=O)N3CCOCC3)cc2)c1 | 2% | -3% | 0% | -34 | -3%[46.1 µM] | 17%
COc1ccc(Nc2nc(N)nc(N)c2S(=O)(=O)c2ccccc2)cc1 | -8%[46.1 µM] | -5% | -11% | -16 | ? | .
NCCNC(=O)c1c(O)c2cccc3c2n(c1=O)CCC3 | 8% | -7% | 0% | 13 | 10µM* | -26%
C[C@H]1CCC/C=C/[C@@H]2C[C@H](O)C[C@H]2[C@@H](O)/C=C/C(=O)O1 | 0.4µM* | ? | -6% | -76* | 0.28µM* | ?
CCC(C)(C)NC(=O)C(c1ccc(OC)cc1)N(C(=O)CCC(=O)Nc1cc(C)on1)c1cccc(F)c1 (centres undefined) | 7.1µM* | -15% | -7% | 1 | ? | ?
O=C(/C=C/c1ccc(F)cc1)NNC(=O)CCN1CCN(Cc2ccccc2)CC1 | ? | ? | 11µM* | -96* | ? | 0%
CCSc1nnc(NC(=O)C(C)Sc2nc3ccccc3[nH]2)s1 (centres undefined) | 29% | -13% | -15% | -103* | 14% | 12%
Oc1cccc(C2c3[nH]c4ccccc4c3CCN2Cc2ccc3c(c2)CCO3)c1 (centres undefined) | ? | ? | ? | -21 | 3.2µM* | -12%
COc1ccc(C(=O)Nc2ccc3nc4c(c(Nc5ccc(OC)c(OC)c5)c3c2)CCCC4)c(OC)c1 | -11%[46.1 µM] | -10% | -14% | -92* | ? | .
CCC(NC(=O)NNC(N)=S)(C(F)(F)F)C(F)(F)F | -11% | 28µM* | ? | 29 | ? | 16%
O=C(NCCc1ccc(F)cc1)C(=O)NCC(c1ccc2c(c1)OCO2)N1CCOCC1 (centres undefined) | 19%[46.1 µM] | -20% | -20% | -1 | . | .
COc1ccc(NC(=O)CCc2c(C)nc3nc(CNC(=O)OC(C)(C)C)nn3c2C)cc1OC | 0%[46.1 µM] | 0% | 7% | 1 | -8%[46.1 µM] | .
CC1(C)N=C(N)N=C(N)N1c1ccc(OCC(=O)N2CCOCC2)c(Cl)c1 | . | ? | ? | -101* | . | .
Cc1ccc(-n2c(=O)c3oc4ccccc4c3n(CC(=O)Nc3ccccc3)c2=O)cc1C | ? | -11% | i | -67* | . | .
Cc1cc(C)cc(-n2nnnc2SCC(=O)Nc2cccc(NC(=O)c3ccco3)c2)c1 | 1% | -27% | ? | -28 | ? | ?
Cc1noc(C)c1S(=O)(=O)Nc1ccc2c(c1)C(=O)N([C@H](C)CO)C[C@H](C)[C@@H](CN(C)C(=O)NC(C)C)O2 | . | -12% | i | 26 | . | ?
Cc1cc(Cl)ccc1OCCCC(=O)NO | ? | -19% | i | 5 | 2% | 7.1µM*
CC(N)C(=O)OC(C)(C)Cc1ccc(Cl)cc1 (centres undefined) | ? | -13% | -2% | -19 | 10µM*! | -11%
